# The campaign covered roughly 5,500 compounds. About 2,000 (36%) were called active. Another 18% or so got no clear call; they are omitted. The list shows a part of the results. Values without a mark were called inactive. Cut-off read from the data, not from the text of the source: active = normalized growth mostly below about 0.91 (no sharp cut-off); inconclusive = no clear call, values can overlap the other calls; inactive = mostly above about 0.92.
# Test: chemical genetic growth profiling, strain panel (AID 1159580);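 note: tested at 20 µM; growth read once vehicle control cultures reached saturation at 30 °C; 1 = growth at the plate median or of vehicle wells; lower values mean less growth of the strain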
# Settings: growth OD
smiles,measurement,setting,value
C#C[C@]1(O)CCC2C3CCC4=C(CCC(=O)C4)C3CC[C@@]21C (some centres undefined),normalized growth,"S. cerevisiae deletion strains, locus YJR075W, strain HOC1, active compounds read low",1.02
same,normalized growth,"S. cerevisiae deletion strains, locus YKL009W, strain mrt4, active compounds read low",0.974
same,normalized growth,"S. cerevisiae deletion strains, locus YKL068W, active compounds read low",1.01
same,normalized growth,"S. cerevisiae deletion strains, locus YKL085W, strain MDH1 (second series), active compounds read low",1.01
same,normalized growth,"S. cerevisiae deletion strains, locus YKL085W, strain MDH1, active compounds read low",1.01
same,normalized growth,"S. cerevisiae deletion strains, locus YKL160W, strain elf1, active compounds read low",0.998
same,normalized growth,"S. cerevisiae deletion strains, locus YKL190W, strain CNB1, active compounds read low",1.04
same,normalized growth,"S. cerevisiae deletion strains, locus YKR001C, strain vps1, active compounds read low",1.01
same,normalized growth,"S. cerevisiae deletion strains, locus YKR026C, strain gcn3, active compounds read low",0.986
same,normalized growth,"S. cerevisiae deletion strains, locus YKR091W, strain srl3, active compounds read low",0.982
same,normalized growth,"S. cerevisiae deletion strains, locus YLL001W, strain dnm1, active compounds read low",1
same,normalized growth,"S. cerevisiae deletion strains, locus YLL026W, active compounds read low",0.994
same,normalized growth,"S. cerevisiae deletion strains, locus YLL041C, strain sdh2, active compounds read low",0.977
same,normalized growth,"S. cerevisiae deletion strains, locus YLR027C, strain aat2, active compounds read low",0.983
same,normalized growth,"S. cerevisiae deletion strains, locus YLR039C, strain RIC1, active compounds read low",0.911
same,normalized growth,"S. cerevisiae deletion strains, locus YLR058C, strain SHM2, active compounds read low",1.01
same,normalized growth,"S. cerevisiae deletion strains, locus YLR102C, strain apc9, active compounds read low",1.01
same,normalized growth,"S. cerevisiae deletion strains, locus YLR113W, strain HOG1, active compounds read low",0.852
same,normalized growth,"S. cerevisiae deletion strains, locus YLR221C, strain rsa3, active compounds read low",0.96
same,normalized growth,"S. cerevisiae deletion strains, locus YLR258W, strain gsy2, active compounds read low",0.973
same,normalized growth,"S. cerevisiae deletion strains, locus YLR262C, strain YPT6 (second series), active compounds read low",0.825 (active)
same,normalized growth,"S. cerevisiae deletion strains, locus YLR262C, strain YPT6, active compounds read low",0.868
same,normalized growth,"S. cerevisiae deletion strains, locus YLR268W, strain sec22, active compounds read low",0.959
same,normalized growth,"S. cerevisiae deletion strains, locus YLR320W, strain mms22, active compounds read low",0.963
same,normalized growth,"S. cerevisiae deletion strains, locus YLR330W, strain CHS5, active compounds read low",1.02
same,normalized growth,"S. cerevisiae deletion strains, locus YLR342W, strain FKS1 (second series), active compounds read low",0.953
same,normalized growth,"S. cerevisiae deletion strains, locus YLR342W, strain FKS1, active compounds read low",0.968
same,normalized growth,"S. cerevisiae deletion strains, locus YLR357W, strain rsc2, active compounds read low",1.03
same,normalized growth,"S. cerevisiae deletion strains, locus YLR370C, strain arc18, active compounds read low",0.97
same,normalized growth,"S. cerevisiae deletion strains, locus YLR371W, strain rom2, active compounds read low",1
same,normalized growth,"S. cerevisiae deletion strains, locus YLR384C, strain iki3, active compounds read low",0.974
same,normalized growth,"S. cerevisiae deletion strains, locus YLR418C, strain cdc73, active compounds read low",0.961
same,normalized growth,"S. cerevisiae deletion strains, locus YML016C, strain PPZ1, active compounds read low",1.01
same,normalized growth,"S. cerevisiae deletion strains, locus YML032C, strain rad52, active compounds read low",0.975
same,normalized growth,"S. cerevisiae deletion strains, locus YML120C, strain ndi1, active compounds read low",0.97
same,normalized growth,"S. cerevisiae deletion strains, locus YML124C, strain tub3, active compounds read low",1.01
same,normalized growth,"S. cerevisiae deletion strains, locus YMR058W, strain fet3, active compounds read low",0.963
same,normalized growth,"S. cerevisiae deletion strains, locus YMR078C, strain ctf18, active compounds read low",1
same,normalized growth,"S. cerevisiae deletion strains, locus YMR125W, strain sto1, active compounds read low",1.01
same,normalized growth,"S. cerevisiae deletion strains, locus YMR129W, active compounds read low",0.972
same,normalized growth,"S. cerevisiae deletion strains, locus YMR205C, strain PFK2, active compounds read low",0.978
same,normalized growth,"S. cerevisiae deletion strains, locus YMR223W, strain ubp8, active compounds read low",1.01
same,normalized growth,"S. cerevisiae deletion strains, locus YMR231W, strain pep5, active compounds read low",0.981
same,normalized growth,"S. cerevisiae deletion strains, locus YMR307W, strain GAS1, active compounds read low",0.989
same,normalized growth,"S. cerevisiae deletion strains, locus YNL067W, strain RPL9B, active compounds read low",1.02
same,normalized growth,"S. cerevisiae deletion strains, locus YNL071W, strain lat1, active compounds read low",0.963
same,normalized growth,"S. cerevisiae deletion strains, locus YNL128W, strain TEP1, active compounds read low",1.03
same,normalized growth,"S. cerevisiae deletion strains, locus YNL153C, strain GIM3, active compounds read low",1.03
same,normalized growth,"S. cerevisiae deletion strains, locus YNL183C, strain NPR1, active compounds read low",0.919
same,normalized growth,"S. cerevisiae deletion strains, locus YNL209W, strain ssb2, active compounds read low",0.989
same,normalized growth,"S. cerevisiae deletion strains, locus YNL233W, strain BNI4, active compounds read low",0.998
same,normalized growth,"S. cerevisiae deletion strains, locus YNL248C, strain rpa49, active compounds read low",0.96
same,normalized growth,"S. cerevisiae deletion strains, locus YNL250W, strain rad50, active compounds read low",0.992
same,normalized growth,"S. cerevisiae deletion strains, locus YNL271C, strain bni1, active compounds read low",0.991
same,normalized growth,"S. cerevisiae deletion strains, locus YNL298W, strain CLA4, active compounds read low",0.986
same,normalized growth,"S. cerevisiae deletion strains, locus YNL307C, strain MCK1, active compounds read low",0.99
same,normalized growth,"S. cerevisiae deletion strains, locus YNL322C, strain KRE1 (second series), active compounds read low",0.97
same,normalized growth,"S. cerevisiae deletion strains, locus YNR049C, strain mso1, active compounds read low",0.982
same,normalized growth,"S. cerevisiae deletion strains, locus YNR052C, strain pop2, active compounds read low",0.992
same,normalized growth,"S. cerevisiae deletion strains, locus YOL006C, strain TOP1, active compounds read low",0.931
same,normalized growth,"S. cerevisiae deletion strains, locus YOL012C, strain htz1",1.9
same,normalized growth,"S. cerevisiae deletion strains, locus YOL147C, strain pex11, active compounds read low",1.01
same,normalized growth,"S. cerevisiae deletion strains, locus YOR001W, strain rrp6, active compounds read low",0.936
same,normalized growth,"S. cerevisiae deletion strains, locus YOR061W, strain CKA2, active compounds read low",1
same,normalized growth,"S. cerevisiae deletion strains, locus YOR069W, strain VPS5, active compounds read low",1.02
same,normalized growth,"S. cerevisiae deletion strains, locus YOR070C, strain gyp1, active compounds read low",1
same,normalized growth,"S. cerevisiae deletion strains, locus YOR080W, strain dia2, active compounds read low",0.999
same,normalized growth,"S. cerevisiae deletion strains, locus YOR083W, strain WHI5, active compounds read low",0.985
same,normalized growth,"S. cerevisiae deletion strains, locus YOR106W, strain vam3, active compounds read low",0.991
same,normalized growth,"S. cerevisiae deletion strains, locus YOR136W, strain idh2, active compounds read low",1
same,normalized growth,"S. cerevisiae deletion strains, locus YOR144C, strain elg1, active compounds read low",1
same,normalized growth,"S. cerevisiae deletion strains, locus YOR184W, strain ser1, active compounds read low",0.898
same,normalized growth,"S. cerevisiae deletion strains, locus YOR231W, strain MKK1, active compounds read low",0.919
same,normalized growth,"S. cerevisiae deletion strains, locus YOR265W, strain rbl2, active compounds read low",0.987
same,normalized growth,"S. cerevisiae deletion strains, locus YOR270C, strain vph1, active compounds read low",0.955
same,normalized growth,"S. cerevisiae deletion strains, locus YOR290C, strain snf2, active compounds read low",0.932
same,normalized growth,"S. cerevisiae deletion strains, locus YOR316C, strain cot1, active compounds read low",1
same,normalized growth,"S. cerevisiae deletion strains, locus YPL051W, strain arl3, active compounds read low",0.983
same,normalized growth,"S. cerevisiae deletion strains, locus YPL078C, strain atp4, active compounds read low",0.93
same,normalized growth,"S. cerevisiae deletion strains, locus YPL106C, strain sse1, active compounds read low",1.03
same,normalized growth,"S. cerevisiae deletion strains, locus YPL240C, strain hsp82, active compounds read low",0.981
same,normalized growth,"S. cerevisiae deletion strains, locus YPL241C, strain CIN2, active compounds read low",1.02
same,normalized growth,"S. cerevisiae deletion strains, locus YPL256C, strain CLN2, active compounds read low",0.838
same,normalized growth,"S. cerevisiae deletion strains, locus YPR119W, strain clb2, active compounds read low",1
same,normalized growth,"S. cerevisiae deletion strains, locus YPR141C, strain kar3, active compounds read low",1.01
same,normalized growth,"S. cerevisiae deletion strains, locus YPR163C, strain tif3, active compounds read low",1.02
same,normalized growth,"S. cerevisiae deletion strains, locus YPR167C, strain met16, active compounds read low",1
same,normalized growth,"S. cerevisiae deletion strains, strain wtn01, active compounds read low",0.996
same,normalized growth,"S. cerevisiae strains, strain wild type, active compounds read low",1.03
